The list is not random: actives were taken first. Their share in the collection is about 10%.
BAZ2B block = qHTS Assay for Inhibitors of BAZ2B. Potency, µM (top dose mostly 114 µM), for the others: top-dose activity change, negative = inhibition, actives largely listed as inhibitors. Bromodomain adjacent to zinc finger domain protein 2B (Homo sapiens), Q9UIF8. AID 504333, 2011. AlphaScreen BAZ2B-H3K14Ac peptide displacement. hit rate 4.4% among 360,000; further: potency means the concentration at half of the fitted maximal effect; on the % scale 0 is the no-effect control and ±100 the full control effect; nearly all actives have a fitted effect of over 60% in size
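AlphaScreen displacement of biotin-H3(5-23)K14Ac peptide (50 nM final) from BAZ2B (50 nM final) in PBS pH 7.4, 0.01% Tween-20; complex preformed 30 min RT, then compounds (top 110 uM) 30 min RT, beads 20 min dark.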
HP1b chromo inh = HTS for Inhibitors of HP1-beta Chromodomain Interactions with Methylated Histone Tails. AlphaScreen HP1-beta / biotin-H3K9me3 peptide binding. AID 540317, 2011. hit rate 0.56% among 390,000. Potency, µM (doses to about 114 µM), for inactives: at the top dose activity change, negative = inhibition, most hits filed as inhibitors; further: potency means the concentration at half of the fitted maximal effect; nearly all actives have a fitted effect of over 70% in size
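HP1-beta protein (50 nM final) preincubated 30 min at room temperature with biotinylated H3(1-18)K9me3 peptide (50 nM) in PBS pH 7.4, 0.01% Tween-20, then compound added for 30 min. AlphaScreen streptavidin donor/nickel chelate acceptor beads (10 ug/mL final), 30 min dark, luminescence read.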
Six1-Eya2 inh = qHTS Assay for Inhibitors of the Six1/Eya2 Interaction. hit rate 0.56% among 360,000. Homeobox protein SIX1 (Homo sapiens) + Protein phosphatase EYA2 (Homo sapiens), …. AlphaScreen GST-Six1/His-Eya2 binding, biochemical; hits give low values. activity change, % (no concentration beside the values). AID 651725, 2012; in the data active means activity change below about -65%; inconclusive means mostly about -30% to -63%; further: on the % scale 0 is the no-effect control and ±100 the full control effect
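AlphaScreen with GST-Six1 and His-Eya2 (5X mix: 250 nM and 500 nM), glutathione donor and nickel acceptor beads; buffer 50 mM Tris pH 8.0, 300 mM NaCl, 1 mM TCEP; 1 h at 37 C in the dark.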
G9a block = qHTS Assay for Inhibitors of Histone Lysine Methyltransferase G9a; Histone-lysine N-methyltransferase EHMT2 (Homo sapiens), Q96KQ7; G9a H3K9 monomethylation, AlphaScreen, 2 h; Potency, µM (series often up to 102 µM), for inactives: at the top dose activity, negative = inhibition, usual class: inhibitors; hit rate 8.8% among 350,000; AID 504332, 2011; further: potency means the concentration at half of the fitted maximal effect; on the % scale 0 is the no-effect control and ±100 the full control effect; nearly all actives have a fitted effect of over 75% in size
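Using a bead-based AlphaScreen, monomethylated H3K9 product from 2 h room-temperature reactions (G9a 20 nM, peptide 500 nM, SAM 20 uM) was detected with 0.5 ug/mL rabbit anti-H3K9me1 antibody.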
CtBP-E1A inh = qHTS Assay for Inhibitors of the CtBP/E1A Interaction. CtBP / adenovirus E1A interaction (AlphaScreen). AlphaScreen GST-E1A/His-CtBP binding, 1536-well; hits give low values. activity change, % (no concentration beside the values). hit rate 0.49% among 340,000. AID 651724, 2012; in the data active means activity change below about -65%; inconclusive means mostly about -30% to -63%; further: on the % scale 0 is the no-effect control and ±100 the full control effect
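AlphaScreen with 125 nM GST-E1A and 125 nM His-CtBP (5X stocks) in Tris pH 8.0, 300 mM NaCl, BSA, Tween 20, TCEP. Compounds preincubated 2 h at 37 deg C, then glutathione donor/nickel acceptor beads added for 1 h at 37 deg C in dark.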
JMJD2A Tudor = qHTS Assay for Inhibitors of JMJD2A-Tudor Domain. Lysine-specific demethylase 4A (Homo sapiens), O75164. AlphaScreen JMJD2A-Tudor / H3K4me3 peptide binding. Potency, µM (series often up to 114 µM), for inactives: at the top dose activity change, negative = inhibition, usual class: inhibitors. hit rate 4.4% among 390,000. AID 504339, 2011; further: potency means the concentration at half of the fitted maximal effect; on the % scale 0 is the no-effect control and ±100 the full control effect; nearly all actives have a fitted effect of over 50% in size
Active calls of the source: *; ? = inconclusive; . = no result shown; [ ] = dose if it differs, or a comment. Unless noted, the call rests on the fitted dose curve; in most records, active means well fitted inhibition curve with a large enough effect; inconclusive means small, poorly fitted or top-dose-only effect; inactive means no such curve, though single readings can be large or run the other way.

SMILES	BAZ2B block	HP1b chromo inh	Six1-Eya2 inh	G9a block	CtBP-E1A inh	JMJD2A Tudor
CCCC[C@@H]1CCCO[C@@](C(=O)NCc2ccc(S(C)(=O)=O)cc2)(C(F)(F)F)C1	.	16%	.	.	.	-9%
O=C(COC(=O)CNS(=O)(=O)/C=C/c1ccccc1)Nc1cccc2ccccc12	-22%	26%	-2	50µM*	7	1%
O=C1/C(=C\c2cccs2)N=C(c2cccs2)N1Nc1ccccc1	?	-17%	-20	40µM*	10	?
CN1C(=O)c2ccccc2N(C)C1c1ccccc1Cl (stereo not given)	9%	83%	9	-5%[0.501 µM]	15	11%[57.1 µM]
Nc1ccccc1C(=O)/C=C/c1ccc2c(c1)OCO2	14µM*	?	0	40µM*	0	45µM*
CSc1cccc(NC(=O)C2CCCN(S(=O)(=O)c3ccc4c(c3)CCCN4C(C)=O)C2)c1 (stereo not given)	-5%	5%[57 µM]	.	0%[59 µM]	.	-19%
O=C(O)c1cc(-c2cc3ccccc3o2)nn1-c1ccccc1	.	28%	0	45µM*	3	-9%
COc1cc(NC(=O)CSCc2ccccc2)c(C(=O)O)cc1OC	-22%	29%	2	1%	5	-5%
Nc1nc(-c2cc3ccccc3o2)cs1	-32%	-6%	-9	.	-11	-26%
COc1ccc(C)cc1NC(=O)C(Sc1nnc(Nc2cc(C)ccc2OC)s1)c1ccccc1 (stereo not given)	-34%	6%	-14	3.5µM*	-12	?
CN(C)CCN(C)C1CN(Cc2ccc(F)cc2)S(=O)(=O)C1 (stereo not given)	.	.	-2	.	1	.
O=C(Nc1cc(Cl)ccc1-n1cncn1)c1ccc(Br)o1	0%	39%	2	56µM*	-4	-9%
Cc1ccc(/C=N/NC(=O)Cn2nnc(N)n2)cc1	2%	20%	-2	-2%[12.7 µM]	3	-14%
O=S(=O)(NC1CCN(S(=O)(=O)c2c(F)cccc2F)C1)c1ccc2c(c1)OCCO2 (stereo not given)	9%	51%	.	3%[0.501 µM]	.	-1%
CCNc1ccc(Br)cc(C(=O)/C=C/c2ccc3c(c2)OCO3)c1=O	22µM*	20µM*	-5	.	-2	45µM*
COc1ccc(CC(=O)NCc2ccc3c(c2)CCN3C(=O)c2ccc(Cl)cc2)cc1OC	-17%	21%	.	-8%[59 µM]	.	?
CCN(CC)S(=O)(=O)c1ccc(N/N=C/c2ccc(O)cc2O)nc1	25µM*	37%	-94*	17%[59 µM]	-95*	-28%
COc1cc(/C=C2\C(=N)N3N=C(S(C)(=O)=O)SC3=NC2=O)ccc1OCCOc1ccccc1C	56µM*	?	3	25µM*	2	?
COc1ccc(-c2cc(-c3ccco3)[nH]c(=O)c2C#N)cc1OC	56µM*	12%	-7	10µM*	1	?
Cc1ccc(S(=O)(=O)Cc2ccc(C(=O)N3CCCCCC3)o2)cc1	3%	20%	0	-7%	-5	-28%
CCOC(=O)c1cnc2ccc(Cl)cc2c1Nc1ccc(N2CCOCC2)cc1	14µM*	?	.	7.1µM*	.	35µM*
CCOc1ccccc1NC(=O)CSc1nc2c([nH]c3ccccc32)c(=O)n1-c1ccccc1	1%	23%[57 µM]	.	-1%[59 µM]	.	-7%
CC1(C)CSC(=NCCc2ccccc2)N1C(=O)c1ccc(C#N)cc1	?	29%	-4	2.8µM*	18	1%
Oc1ccc(O)c(/C(=N/Nc2ccccc2)c2ccccc2)c1	45µM*	.	.	1.3µM*	.	.
COCCNc1nnc(SCC(=O)NC(=O)c2ccccc2)s1	7%	35%	5	50µM*	4	-11%
SMILES	BAZ2B block	HP1b chromo inh	Six1-Eya2 inh	G9a block	CtBP-E1A inh	JMJD2A Tudor
COCCn1c(=O)c(-c2ccc(OC)cc2)nc2cnc(OC)nc21	.	.	.	0%[12.7 µM]	.	.
CCc1ccc(/C=C2\SC(=S)N(CCCC(=O)Nc3ccc(C(=O)O)cc3)C2=O)cc1	35µM*	?	-8	-3%	-28	50µM*
O=C(Cn1c(=O)c(CNc2ccccc2)cc2cc3c(cc21)OCCO3)Nc1ccccc1Cl	?	52%	.	?	.	?
CC(C)(C)NC(=O)CSc1nc2[nH]ncc2c(=O)[nH]1	-4%	37%	-5	-4%	16	11%
N#C/C(=C/c1ccc(OCc2ccc(C(=O)O)cc2)c(Br)c1)c1cccc(F)c1	?	5%	1	-51%	13	56µM*
CCOC(=O)c1[nH]c(C)c(CCC(=O)O)c1C	-1%	8%	-5	11%[12.7 µM]	-3	-16%
C(=C\c1ccc2ccccc2n1)/c1ccccc1	262%	137%	3	195%[59 µM]	.	149%
COc1ccc(C(C(=O)NC(C)(C)C)N(C(=O)CCC(=O)Nc2cc(C)on2)c2c(C)cccc2C)cc1 (stereo not given)	-35%	-21%	-4	-7%	3	-3%
Clc1ccc(OCCCNCc2ccccc2)c2ccccc12	50µM*	?	-6	.	-5	28µM*
Cc1ccc(OC(=O)CSc2nnc(CNC(=O)c3ccccc3)o2)cc1	5%	39%	.	?	.	-11%
CCNc1ncc2nc(C)c(=O)n(CCOC)c2n1	.	.	.	-1%[0.501 µM]	.	.
O=C(c1ccccc1)N1CCN(CC(O)Cn2ccc3ccccc32)CC1 (stereo not given)	56µM*	?	-2	11µM*	-24	?
Cc1ccc2[nH]c(=O)c(CN(C(=O)c3cccc([N+](=O)[O-])c3)C(C)C)cc2c1	-17%	9%	-1	?	-13	-11%
COc1ccc(S(=O)(=O)N2CCC(N3CCN(c4ccccc4OC)CC3)CC2)cc1	40µM*	40µM*	7	3.2µM*	-1	1.8µM*
COc1ccc(CC(=O)N2CCc3cc(OC)c(OC)cc3C2)cc1	6%	72%	19	-5%	1	-12%
COCC(C)NC(=O)Cn1c(SCc2ccccc2)nc2ccccc21 (stereo not given)	12%	10%[57 µM]	9	45µM*	6	-10%[57.1 µM]
C(#Cc1ccccc1)CN1CCN(c2ccccn2)CC1	50µM*	1%	-4	?	4	?
CC1NC(=O)NC1CCCCCC(=O)Nc1ccc(F)c(Cl)c1 (stereo not given)	0.79µM*	1.1µM*	14	1µM*	7	?
Fc1ccc(-c2nc(-c3cccs3)[nH]c2-c2ccc(F)cc2)cc1	45µM*	-16%	-10	?	-4	?
O=c1cnc2cnc(Nc3ccccc3)nc2n1C[C@H]1CCCO1	.	.	.	-8%[12.7 µM]	.	.
